# Reference: the supplement of paper PMC8728848
# Only a selection was taken, and the strongest signals are over-represented in it overall.
# What was measured:
# Assay in all cases: glycan array binding signal (z-score within array); higher = stronger binding
# Conditions in all cases: glycan notation: IUPAC condensed, linker removed
# [1] = biological target: Fuc(a1-2)Gal(b1-3)GlcNAc(b1-3)[Gal(b1-4)GlcNAc(b1-6)]Gal(b1-4)Glc
# Method in brief: (§1)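 The binding signal is a Z-score computed within each array and averaged over linkers. Arrays of the same protein sequence at different concentrations or buffers were also averaged together. Data originate from 3228 arrays in the Consortium for Functional Glycomics database, kept only where the protein sequence was available.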
# [2] = biological target: Fuc(a1-2)Gal(b1-4)GlcNAc(b1-2)Man(a1-3)[Fuc(a1-2)Gal(b1-4)GlcNAc(b1-2)Man(a1-6)]Man(b1-4)GlcNAc(b1-4)[Fuc(a1-6)]GlcNAc
# Method in brief: as §1
# [3] = biological target: Fuc(a1-2)Gal(b1-4)GlcNAc(b1-3)Gal(b1-4)GlcNAc(b1-2)Man(a1-3)[Fuc(a1-2)Gal(b1-4)GlcNAc(b1-3)Gal(b1-4)GlcNAc(b1-2)Man(a1-6)]Man(b1-4)GlcNAc(b1-4)GlcNAc
# Method in brief: as §1
# [4] = biological target: Fuc(a1-2)Gal(b1-4)GlcNAc(b1-3)[Fuc(a1-2)Gal(b1-4)GlcNAc(b1-6)]GalNAc
# Method in brief: as §1
# [5] = biological target: Fuc(a1-2)Gal(b1-4)[Fuc(a1-3)]GlcNAc(b1-3)[Neu5Ac(a2-6)Gal(b1-4)GlcNAc(b1-6)]Gal(b1-4)Glc
# Method in brief: as §1
# [6] = biological target: Fuc(a1-2)[Gal(a1-3)]Gal(b1-3)GlcNAc(b1-3)GalNAc
# Method in brief: as §1
# [7] = biological target: Fuc(a1-2)[GalNAc(a1-3)]Gal(b1-3)GalNAc(b1-3)Gal(a1-4)Gal(b1-4)Glc
# Method in brief: as §1
# [8] = biological target: Fuc(a1-2)[GalNAc(a1-3)]Gal(b1-3)GlcNAc(b1-2)Man(a1-3)[Fuc(a1-2)[GalNAc(a1-3)]Gal(b1-3)GlcNAc(b1-2)Man(a1-6)]Man(b1-4)GlcNAc(b1-4)GlcNAc
# Method in brief: as §1
# [9] = biological target: Fuc(a1-2)[GalNAc(a1-3)]Gal(b1-4)[Fuc(a1-3)]GlcNAc
# Method in brief: as §1
# [10] = biological target: Fuc(a1-2)[GalNAc(a1-3)]Gal(b1-4)[Fuc(a1-3)]GlcNAc(b1-3)GalNAc
# Method in brief: as §1
# [11] = biological target: Fuc(a1-3)[Gal(b1-4)]Glc6S
# Method in brief: as §1
# [12] = biological target: Fuc(a1-3)[Gal(b1-4)]GlcNAc(b1-6)GalNAc
# Method in brief: as §1
# [13] = biological target: Fuc(a1-3)[Gal(b1-4)]GlcNAc(b1-6)[Gal(b1-3)GlcNAc(b1-3)]Gal(b1-4)Glc
# Method in brief: as §1
# [14] = biological target: Fuc(a1-3)[Gal3S(b1-4)]GlcNAc6S
# Method in brief: as §1
# [15] = biological target: Fuc(a1-3)[GalNAc(b1-4)]GlcNAc
# Method in brief: as §1
# Gal(a1-3)Gal(b1-4)GlcNAc = biological target: Gal(a1-3)Gal(b1-4)GlcNAc
# Method in brief: as §1
# Gal(a1-4)Gal(b1-4)Glc = biological target: Gal(a1-4)Gal(b1-4)Glc
# Method in brief: as §1
# [16] = biological target: Gal(b1-3)GalNAc(a1-3)[Fuc(a1-2)]Gal(b1-4)GlcNAc
# Method in brief: as §1
# [17] = biological target: Gal(b1-4)GlcNAc(b1-2)[Gal(b1-4)GlcNAc(b1-6)]Man(a1-6)[GlcNAc(b1-4)][Gal(b1-4)GlcNAc(b1-2)[Gal(b1-4)GlcNAc(b1-4)]Man(a1-3)]Man(b1-4)GlcNAc(b1-4)[Fuc(a1-6)]GlcNAc
# Method in brief: as §1
# [18] = biological target: Gal(b1-4)GlcNAc(b1-3)Gal(b1-4)GlcNAc(b1-2)Man(a1-3)[Gal(b1-4)GlcNAc(b1-3)Gal(b1-4)GlcNAc(b1-2)Man(a1-6)]Man(b1-4)GlcNAc(b1-4)GlcNAc
# Method in brief: as §1
# [19] = biological target: Gal(b1-4)GlcNAc(b1-3)Gal(b1-4)GlcNAc(b1-3)Gal(b1-4)GlcNAc
# Method in brief: as §1
# [20] = biological target: Gal(b1-4)GlcNAc(b1-3)Gal(b1-4)GlcNAc(b1-6)[Gal(b1-3)]GalNAc
# Method in brief: as §1
# [21] = biological target: Gal(b1-4)GlcNAc(b1-6)GalNAc
# Method in brief: as §1
# Gal3S6S(b1-4)GlcNAc = biological target: Gal3S6S(b1-4)GlcNAc
# Method in brief: as §1
# [22] = biological target: GalNAc(b1-3)Gal(a1-4)Gal(b1-4)GlcNAc
# Method in brief: as §1
# GalNAc(b1-4)GlcNAc = biological target: GalNAc(b1-4)GlcNAc
# Method in brief: as §1
# [23] = biological target: Glc(a1-6)Glc(a1-6)Glc(a1-6)Glc
# Method in brief: as §1
# [24] = biological target: GlcNAc(a1-4)Gal(b1-4)GlcNAc
# Method in brief: as §1
# [25] = biological target: GlcNAc(b1-2)[GlcNAc(b1-4)]Man(a1-3)[GlcNAc(b1-4)][GlcNAc(b1-2)[GlcNAc(b1-6)]Man(a1-6)]Man(b1-4)GlcNAc(b1-4)[Fuc(a1-6)]GlcNAc
# Method in brief: as §1
# [26] = biological target: GlcNAc(b1-2)[GlcNAc(b1-6)]Man(a1-6)[GlcNAc(b1-2)Man(a1-3)]Man(b1-4)GlcNAc(b1-4)[Fuc(a1-6)]GlcNAc
# Method in brief: as §1
# [27] = biological target: GlcNAc(b1-3)Gal(b1-4)GlcNAc(b1-2)Man(a1-3)[GlcNAc(b1-3)Gal(b1-4)GlcNAc(b1-2)Man(a1-6)]Man(b1-4)GlcNAc(b1-4)GlcNAc
# Method in brief: as §1
# [28] = biological target: GlcNAc(b1-3)Gal(b1-4)GlcNAc(b1-3)Gal(b1-4)GlcNAc(b1-3)GalNAc
# Method in brief: as §1
# [29] = biological target: GlcNAc(b1-6)Gal(b1-4)GlcNAc
# Method in brief: as §1
# [30] = biological target: Man(a1-2)Man(a1-2)Man(a1-3)Man
# Method in brief: as §1
# [31] = biological target: Man(a1-3)[Man(a1-6)]Man(b1-4)GlcNAc(b1-4)[Fuc(a1-6)]GlcNAc
# Method in brief: as §1
# [32] = biological target: Neu5Ac(a2-3)Gal(b1-4)GlcNAc(b1-2)[Neu5Ac(a2-3)Gal(b1-4)GlcNAc(b1-6)]Man(a1-6)[Neu5Ac(a2-3)Gal(b1-4)GlcNAc(b1-2)Man(a1-3)][GlcNAc(b1-4)]Man(b1-4)GlcNAc(b1-4)GlcNAc
# Method in brief: as §1
# [33] = biological target: Neu5Ac(a2-3)Gal(b1-4)GlcNAc(b1-3)Gal(b1-4)GlcNAc
# Method in brief: as §1
# [34] = biological target: Neu5Ac(a2-3)Gal(b1-4)GlcNAc(b1-3)Gal(b1-4)GlcNAc(b1-3)[Neu5Ac(a2-3)Gal(b1-4)GlcNAc(b1-3)Gal(b1-4)GlcNAc(b1-6)]GalNAc
# Method in brief: as §1
# [35] = biological target: Neu5Ac(a2-3)Gal(b1-4)[Fuc(a1-3)]GlcNAc(b1-3)GalNAc
# Method in brief: as §1
# [36] = biological target: Neu5Ac(a2-3)Gal(b1-4)[Fuc(a1-3)]GlcNAc(b1-6)[Gal(b1-3)]GalNAc
# Method in brief: as §1
# Neu5Ac(a2-3)GalNAc = biological target: Neu5Ac(a2-3)GalNAc
# Method in brief: as §1
# [37] = biological target: Neu5Ac(a2-6)Gal(b1-4)GlcNAc(b1-2)Man(a1-3)[GlcNAc(b1-4)][Neu5Ac(a2-6)Gal(b1-4)GlcNAc(b1-2)Man(a1-6)]Man(b1-4)GlcNAc(b1-4)GlcNAc
# Method in brief: as §1
# [38] = biological target: Neu5Ac(a2-6)Gal(b1-4)GlcNAc(b1-2)Man(a1-6)Man(b1-4)GlcNAc(b1-4)GlcNAc
# Method in brief: as §1
# [39] = biological target: Neu5Ac(a2-6)Gal(b1-4)GlcNAc(b1-3)GalNAc
# Method in brief: as §1
# [40] = biological target: Neu5Gc(a2-3)Gal(b1-4)GlcNAc(b1-3)Gal(b1-4)GlcNAc(b1-2)Man(a1-3)[Neu5Gc(a2-3)Gal(b1-4)GlcNAc(b1-3)Gal(b1-4)GlcNAc(b1-2)Man(a1-6)]Man(b1-4)GlcNAc(b1-4)GlcNAc
# Method in brief: as §1
binder,measurement,setting,value
"SRA-1 (Homo sapiens), P21757 (protein) MEQWDHFHNQQEDTDSCSESVKFDARSMTALLPPNPKNSPSLQEKLKSFKAALIALYLLVFAVLIPLIGIVAAQLLKWETKNCSVSSTNANDITQSLTGKGNDSEEEMRFQEVFMEHMSNMEKRIQHILDMEANLMDTEHFQNFSMTTDQRFNDILLQLSTLFSSVQGHGNAIDEISKSLISLNTTLLDLQLNIENLNGKIQENTFKQQEEISKLEERVYNVSAEIMAMKEEQVHLEQEIKGEVKVLNNITNDLRLKDWEHSQTLRNITLIQGPPGPPGEKGDRGPTGESGPRGFPGPIGPPGLKGDRGAIGFPGSRGLPGYAGRPGNSGPKGQKGEKGSGNTLTPFTKVRLVGGSGPHEGRVEILHSGQWGTICDDRWEVRVGQVVCRSLGYPGVQAVHKAAHFGQGTGPIWLNEVFCFGRESSIEECKIRQWGTRACSHSEDAGVTCTL",glycan array binding signal (z-score),[1],-0.462
same,glycan array binding signal (z-score),[2],-0.606
same,glycan array binding signal (z-score),[3],0.064
same,glycan array binding signal (z-score),[4],1.17
same,glycan array binding signal (z-score),[5],0.274
same,glycan array binding signal (z-score),[6],-0.365
same,glycan array binding signal (z-score),[7],-0.415
same,glycan array binding signal (z-score),[8],0.613
same,glycan array binding signal (z-score),[9],1.28
same,glycan array binding signal (z-score),[10],21.8
same,glycan array binding signal (z-score),[11],1.43
same,glycan array binding signal (z-score),[12],-0.092
same,glycan array binding signal (z-score),[13],-0.456
same,glycan array binding signal (z-score),[14],0.048
same,glycan array binding signal (z-score),[15],1
same,glycan array binding signal (z-score),Gal(a1-3)Gal(b1-4)GlcNAc,-0.529
same,glycan array binding signal (z-score),Gal(a1-4)Gal(b1-4)Glc,4.58
same,glycan array binding signal (z-score),[16],0.047
same,glycan array binding signal (z-score),[17],-0.205
same,glycan array binding signal (z-score),[18],0.208
same,glycan array binding signal (z-score),[19],-0.32
same,glycan array binding signal (z-score),[20],-0.129
same,glycan array binding signal (z-score),[21],0.967
same,glycan array binding signal (z-score),Gal3S6S(b1-4)GlcNAc,0.399
same,glycan array binding signal (z-score),[22],1.15
same,glycan array binding signal (z-score),GalNAc(b1-4)GlcNAc,1.24
same,glycan array binding signal (z-score),[23],0.295
same,glycan array binding signal (z-score),[24],-0.118
same,glycan array binding signal (z-score),[25],-0.311
same,glycan array binding signal (z-score),[26],0.625
same,glycan array binding signal (z-score),[27],-0.204
same,glycan array binding signal (z-score),[28],0.215
same,glycan array binding signal (z-score),[29],0.773
same,glycan array binding signal (z-score),[30],-0.235
same,glycan array binding signal (z-score),[31],-0.293
same,glycan array binding signal (z-score),[32],-0.583
same,glycan array binding signal (z-score),[33],0.027
same,glycan array binding signal (z-score),[34],0.253
same,glycan array binding signal (z-score),[35],1.05
same,glycan array binding signal (z-score),[36],1.18
same,glycan array binding signal (z-score),Neu5Ac(a2-3)GalNAc,-0.364
same,glycan array binding signal (z-score),[37],-0.341
same,glycan array binding signal (z-score),[38],0.243
same,glycan array binding signal (z-score),[39],-0.285
same,glycan array binding signal (z-score),[40],0.684
